Hits are enriched below; roughly 1.1% of the tested compounds scored in any of these assays.
LANA DNA inh – inhibitors of KSHV C-LANA binding to DNA, primary screen, biochemical, fluorescence polarization, FAM-LBS DNA, MBP-C-LANA, single point; Kaposi's sarcoma herpesvirus LANA C-terminal domain (residues 932-1162) DNA binding; inhibition, % at 9 µM; 340,000 compounds, 0.078% hits; AID 504423, 2011;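 active = highest replicate inhibition at or above 60% at 9 µM, even if other replicates fall short; inactive = all replicates below 60% inhibition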;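 note: 0% = neutral control wells and 100% = 4 µM acridine orange control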
Casp6 inh – human caspase-6 inhibitors, primary screen, biochemical, VEID-R110 fluorescence, single point, set 2; P55212; purified caspase-6, Z-VEID-R110 cleavage fluorescence; inhibition, % at 12.5 µM; 350,000 compounds, 0.53% hits; AID 686996, 2013;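 active = mean inhibition across replicates at least about 35%, with every replicate also reaching that limit, limit read from the data; inconclusive = only one of the two criteria met; inactive = neither criterion met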;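 note: 0% = median of neutral control wells and 100% = no fluorescence left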
HDAC3 inh – HDAC3 deacetylase inhibitors, primary screen, biochemical, fluorescence, cell-free homogeneous; 320,000 compounds, 0.15% hits; recombinant HDAC3, fluorogenic peptide/trypsin coupled; inhibition, % at 8.3 µM; Histone deacetylase 3 (Homo sapiens), O15379; AID 2718, 2010; in the data active = inhibition above about 26%, passing the limit was not always enough; inconclusive = no clear call, values can overlap the other calls
Target sequence (O15379 whole entry, looked up): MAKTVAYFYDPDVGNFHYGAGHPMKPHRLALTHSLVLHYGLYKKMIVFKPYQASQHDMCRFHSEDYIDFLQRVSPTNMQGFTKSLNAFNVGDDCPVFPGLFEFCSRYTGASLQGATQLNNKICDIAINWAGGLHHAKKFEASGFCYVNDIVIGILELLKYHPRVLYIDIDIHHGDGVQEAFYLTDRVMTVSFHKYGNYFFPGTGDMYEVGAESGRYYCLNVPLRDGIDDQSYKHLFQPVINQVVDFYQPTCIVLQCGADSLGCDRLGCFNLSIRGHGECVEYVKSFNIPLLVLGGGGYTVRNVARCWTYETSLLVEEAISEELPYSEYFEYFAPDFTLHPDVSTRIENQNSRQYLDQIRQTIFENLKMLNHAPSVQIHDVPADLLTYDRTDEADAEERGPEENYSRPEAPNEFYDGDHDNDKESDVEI
N-glyco inh – increase of ERlucT glycosylation luciferase signal, primary screen, N-linked glycosylation inhibitor project, D54 ERlucT cells, luminescence, set 2. AID 588692, 2011. 360,000 compounds, 0.23% hits. reporter increase, % at 12.5 µM. D54 ERlucT glycosylation luciferase reporter, 24 h; percent of 100 nM tunicamycin response;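 active = mean luciferase reporter signal, scaled so untreated is 0 and the glycosylation-blocking control 100, at or above a set limit in every replicate; inconclusive = mean reaches the limit but not every replicate does; inactive = mean below the limit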;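 note: luciferase carries N-glycosylation sites so blocking glycosylation raises the light; 0% = median of neutral control wells and 100% = median of 100 nM tunicamycin wells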
Keap1 Nrf2 FP – Keap1-Nrf2 protein-protein interaction inhibitors, primary screen, biochemical, fluorescence polarization, single point | Keap1 Kelch-Nrf2 peptide fluorescence polarization, 1536-well | inhibition, % at 9.4 µM | 340,000 compounds, 0.15% hits; in the data active = inhibition above about 12%; inconclusive = no clear call, values can overlap the other calls; inactive = below about 7.3%;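 note: human Keap1 Kelch domain with fluorescein labeled Nrf2 9mer peptide probe; 0% = neutral control wells and 100% = peptide positive control; higher means more block of Keap1 binding to Nrf2 peptide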
NSD2 inh – NSD2 histone methyltransferase inhibitors, primary screen, biochemical, AlphaScreen, single concentration, set 2; 310,000 compounds, 0.54% hits; NSD2 peptide methylation, 120 min; inhibition, % at 12.5 µM; Histone-lysine N-methyltransferase NSD2 (Homo sapiens), O96028; in the data active = inhibition above about 50%
The depositor's hits bear a star.

How did O=C(COC(=O)c1cccc(Br)c1)NCc1ccco1 do in these assays?
LANA DNA inh: 0; Casp6 inh: 65*; HDAC3 inh: 3; N-glyco inh: -3; Keap1 Nrf2 FP: -4; NSD2 inh: -7

What do the screens show for `O=C(NCCCO)c1cc([N+](=O)[O-])cc2c1C=Cc1ccccc1O2`?
LANA DNA inh: 0; Casp6 inh: 89*; HDAC3 inh: -5; N-glyco inh: 4; Keap1 Nrf2 FP: -4; NSD2 inh: 5

Results for COc1ccccc1NCCC(=O)O ?
LANA DNA inh: -13; Casp6 inh: -1; N-glyco inh: -1; Keap1 Nrf2 FP: 1; NSD2 inh: -2

What do the screens show for `O=c1cc2oc3cc(O)c(O)cc3c(-c3ccccc3O)c-2cc1O`?
LANA DNA inh: 146*; N-glyco inh: -3; Keap1 Nrf2 FP: 49*

What do the screens show for `COc1ccccc1CNc1nc(NCc2ccccc2OC)c2sccc2n1`?
Casp6 inh: 1; N-glyco inh: -4; NSD2 inh: 1

Results for O=C(OCc1ccccc1)N1CCCC2CC1c1ccccc12 (stereo unspecified) ?
Casp6 inh: 54*; N-glyco inh: 2

What do the screens show for `Cc1ccnc2nc(C(=O)Nc3cc(Cl)ccc3N3CCOCC3)nn12`?
LANA DNA inh: -5; HDAC3 inh: -3; N-glyco inh: 41*; Keap1 Nrf2 FP: 0; NSD2 inh: -6

How did Cc1ccc(-c2nn(-c3ccccc3)cc2C=C2SC(=S)N(CCS(=O)(=O)O)C2=O)cc1 do in these assays?
Casp6 inh: 78*; N-glyco inh: 1

What do the screens show for `CCOC(=O)[C@@H]1[C@H]2COc3cc(OC)ccc3[C@@H]2N2C(=O)N(c3cccc(C)c3)C(=O)[C@]12C`?
LANA DNA inh: 3; Casp6 inh: -1; HDAC3 inh: -4; N-glyco inh: 2; Keap1 Nrf2 FP: 1

What do the screens show for `C[C@H](CO)N1C[C@H](C)[C@@H](CN(C)C(=O)c2ccncc2)Oc2ncc(C#CC3CCCCC3)cc2C1=O`?
Casp6 inh: -2

What do the screens show for `COc1cc(/C=C2\SC(=S)N(NC(C)=O)C2=O)ccc1OC(=O)c1ccco1`?
LANA DNA inh: 0; Casp6 inh: -1; HDAC3 inh: 27*; N-glyco inh: 4; Keap1 Nrf2 FP: -2; NSD2 inh: 5

What do the screens show for `O=C(NC1CCN(Cc2ccccc2)CC1)c1ccc(S(=O)(=O)NCc2ccco2)cc1`?
LANA DNA inh: 3; HDAC3 inh: -6; N-glyco inh: -4; Keap1 Nrf2 FP: 2; NSD2 inh: 5

What do the screens show for `O=C(Cc1c[nH]c2ccccc12)Nc1ccc(Nc2cccnc2)c(-c2ccc(-c3ccccc3)cc2F)c1`?
Casp6 inh: 2

What do the screens show for `O=C(C[C@@H]1CC[C@@H]2[C@H](COC[C@H](O)CN2Cc2ccccc2F)O1)NCc1ccccc1F`?
Casp6 inh: 0

Results for CCOC(=O)C1=C(C)NC(=O)NC1c1ccc(-c2ccc(Cl)cc2)o1 (stereo unspecified) ?
LANA DNA inh: 1; Casp6 inh: 1; HDAC3 inh: 50*; N-glyco inh: 2; Keap1 Nrf2 FP: -7; NSD2 inh: 5

How did Cc1ccc(C)c(S(=O)(=O)N2CCN(C(C)C(=O)Nc3ccccc3-c3ccccc3)CC2)c1 (stereo unspecified) do in these assays?
LANA DNA inh: 0; Casp6 inh: 35*; HDAC3 inh: -2; N-glyco inh: -12; Keap1 Nrf2 FP: 2

Results for Cc1nc(SC(C)C(=O)c2c(N)n(C)c(=O)n(C)c2=O)c2c(C)c(C)sc2n1 (stereo unspecified) ?
LANA DNA inh: 0; Casp6 inh: 49*; HDAC3 inh: 9; N-glyco inh: 7; Keap1 Nrf2 FP: 2; NSD2 inh: -1

What do the screens show for `O=C(NN1C(=O)/C(=C/C=C/c2ccccc2)SC1=S)c1ccncc1`?
LANA DNA inh: -4; Casp6 inh: 17; HDAC3 inh: 8; N-glyco inh: 2; Keap1 Nrf2 FP: -15; NSD2 inh: 6

Results for CCn1c(O)c(N=NC(=O)CNC(=O)Cc2ccccc2)c2ccccc21 ?
LANA DNA inh: 0; Casp6 inh: 4; HDAC3 inh: 6; N-glyco inh: 2; Keap1 Nrf2 FP: -1; NSD2 inh: -2

How did COc1ccc(C(=O)NCc2nnc(SCC(=O)NO)n2Cc2ccccc2)cc1 do in these assays?
LANA DNA inh: -1; Casp6 inh: 1; HDAC3 inh: 91*; N-glyco inh: 41*; Keap1 Nrf2 FP: -4; NSD2 inh: 6

Results for CN1CCN(C(=O)C[C@H]2CC[C@@H](NC(=O)c3ccc4c(c3)OCO4)[C@@H](CO)O2)CC1 ?
Casp6 inh: 1

What do the screens show for `C/C=C/c1ccc2c(c1)O[C@H](CN(C)Cc1ccccn1)[C@H](C)CN([C@@H](C)CO)S2(=O)=O`?
Casp6 inh: 0

What do the screens show for `Cc1ccc(C)c(SCC(=O)OCC(=O)c2ccco2)c1`?
LANA DNA inh: 3; Casp6 inh: 54*; HDAC3 inh: 3; N-glyco inh: 0; Keap1 Nrf2 FP: -2; NSD2 inh: 2

How did Nc1ccc(C(=O)O)c(O)c1 do in these assays?
LANA DNA inh: 8; Casp6 inh: -1; HDAC3 inh: 0; N-glyco inh: 4; Keap1 Nrf2 FP: -5

What do the screens show for `CC1CCN(Cc2c(O)ccc3c2O/C(=C\c2ccco2)C3=O)CC1`?
LANA DNA inh: 55; HDAC3 inh: 9; N-glyco inh: 5; Keap1 Nrf2 FP: -4; NSD2 inh: 13

How did Cc1ccc2c(CN(C)Cc3ccccc3)cc(=O)oc2c1 do in these assays?
Casp6 inh: 7; N-glyco inh: -6

Results for CCc1nnc2n1N=C(c1ccc(OC)cc1)CS2 ?
LANA DNA inh: 0; HDAC3 inh: 4; N-glyco inh: 37*; Keap1 Nrf2 FP: -3; NSD2 inh: -1

What do the screens show for `COc1ccc(C2NC(c3ccc(OC)cc3OC)C(C)C(=O)C2C)c(OC)c1` (stereo unspecified)?
LANA DNA inh: -3; Casp6 inh: 55*; HDAC3 inh: -1; N-glyco inh: -1; Keap1 Nrf2 FP: -1; NSD2 inh: 7

Bioassay records as filed in PubChem.
